According to PubChem BioAssay (NCATS):
Records with an inconclusive call do not appear. Calls of active or inactive are those of the source. The call rests on the fitted dose curve; in most records, active means well fitted curve in the direction sought with a large enough effect; inconclusive means small, poorly fitted or top-dose-only effect, or another doubt; inactive means no such curve, though single readings can be large; an effect the other way counts as inactive or inconclusive.

Columns and labels:
[1] = qHTS to identify inhibitors of the type 1 interferon - major histocompatibility complex class I in skeletal muscle: primary screen against the NCATS Pharmaceutical Collection (AID 1347407);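 further: luminescence of HiBiT knocked into endogenous HLA-B as interferon-induced MHC class I level; on the % scale 0 is the no-effect control and ±100 the full control effect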
Outline: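 Immortalized human myoblasts (C25cl48) with HiBiT knocked into endogenous HLA-B*08:01 were stimulated with 4 ng/ml IFN-beta and treated with compounds (8-point, 1:5, top 46 uM final) for 24 h at 37 C; HiBiT lytic luminescence read.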

[2] = target: Protein phosphatase 1D (Homo sapiens) (UniProt O15297); assay: RapidFire Mass Spectrometry qHTS Assay for Modulators of WT P53-Induced Phosphatase 1 (WIP1) (AID 1347424);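 further: amount of dephosphorylated VEPPL-S-QETFS peptide product formed by WIP1; series mostly up to about 63 µM; plate controls were DMSO wells for no effect and GSK830371 inhibitor control at 10 µM for full effect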
Outline: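 RapidFire mass spectrometry measured dephosphorylated peptide after 5 min room-temperature reaction of 2 uM VEPPL-pS-QETFS with 10 nM WIP1 (50 mM Tris-HCl pH 7.5, 30 mM MgCl2, 0.1 mM EGTA, BSA), following 1 hr compound preincubation; 1 uM isotope-labelled product standard.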

[3] = target: Protein phosphatase 1D (Homo sapiens) (UniProt O15297); assay: Rhodamine-PBP qHTS Assay for Modulators of WT P53-Induced Phosphatase 1 (WIP1) (AID 1347425); further: % of control where 0% means no effect
Outline: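 5 nM WIP1 + 10 uM Rh-PBP, 50 mM Tris pH 7.5, 30 mM MgCl2, 1 mM TCEP, 0.1 mM EGTA, BSA; cpds pinned, 1 hr RT; + 10 uM phosphopeptide; fluorescence 1-min reads x 11 min; delta = f1 - f0.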

[4] = Primary qHTS for inhibitors of La Crosse Virus (LACV) - induced cell death in SH-SY5Y cells (AID 1508616);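 further: top concentration of the series differs between compounds; 0% = infected DMSO wells and 100% = uninfected DMSO wells; higher means more rescue of cells from virus-induced death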
Outline: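 SH-SY5Y, 6000 cells/well; cpd via pin tool in DMSO; LACV 0.01 MOI; 6 d 37C 5% CO2; ATPLite, 5 min RT; luminescence normalized to ±virus DMSO controls.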

[5] = target: Calcium and integrin-binding protein 1 (Homo sapiens) (UniProt Q99828); assay: Primary qHTS for Identification of Calcium Integrin Binding Protein 1 (CIB1) Competitor (AID 1508620);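 further: GST tagged CIB1 binding a fluorescein labelled alphaIIb integrin peptide tracer; top concentration of the series differs between compounds; on the % scale 0 is the no-effect control and ±100 the full control effect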
Outline: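 CIB1-GST (1 uM final) and compound incubated 15 min at room temperature before adding FITC-alphaIIb peptide tracer (100 nM final). Competition for binding read by fluorescence polarization (ex 480, em 540) after another 15 min at room temperature.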

[6] = target: Calcium and integrin-binding protein 1 (Homo sapiens) (UniProt Q99828); assay: Confirmatory qHTS for Identification of Calcium Integrin Binding Protein 1 (CIB1) Competitor (AID 1508617); further: on the % scale 0 is the no-effect control and ±100 the full control effect; nearly all actives have a fitted effect of over 65% in size
Outline: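 Confirmatory qHTS measures displacement of a FITC-alphaIIb peptide (100 nM) from CIB1-GST (1 uM) by fluorescence polarization. Calcium-containing HEPES buffer, pH 7.4; two 15 min room-temperature incubations.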

[7] = Counterscreen qHTS for small molecule stabilizers of the endoplasmic reticulum resident proteome: GLuc-NoTag assay (AID 1508627);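 further: series mostly up to about 76 µM; 0% = thapsigargin alone and -100% = DMSO vehicle control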
Outline: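 Counterscreen line: SH-SY5Y-GLuc-NoTag cells, treated with compound 19 hr before a 4 hr, 100 nM thapsigargin calcium depletion. Secreted Gaussia luciferase in the medium was measured by luminescence after coelenterazine was added (0.07x final), with cells unlysed.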

[8] = Cell Viability qHTS for small molecule stabilizers of the endoplasmic reticulum resident proteome (AID 1508629); details: cell viability counter-screen, 100 nM thapsigargin for final 4 h;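 further: human SH-SY5Y neuroblastoma cells carrying the GLuc-SERCaMP reporter; compound exposure about 46 h in total before the viability read; on the % scale 0 is the no-effect control and ±100 the full control effect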
[9] = Confirmatory qHTS for small molecule stabilizers of the endoplasmic reticulum resident proteome: Secreted ER Calcium Modulated Protein (SERCaMP) assay (AID 1508628); further: series mostly up to about 76 µM; on the % scale 0 is the no-effect control and ±100 the full control effect; nearly all actives have a fitted effect of over 40% in size
Outline: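 Reporter secretion upon ER calcium depletion (100 nM thapsigargin, 4 h, 37C) is measured as medium luminescence with coelenterazine, after 16 h compound pretreatment of SH-SY5Y-GLuc-SERCaMP cells; primary at three concentrations up to 38.3 uM, follow-up at 11 (up to 76.6 uM).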

Sequence of Protein phosphatase 1D (Homo sapiens) (O15297 whole entry, looked up): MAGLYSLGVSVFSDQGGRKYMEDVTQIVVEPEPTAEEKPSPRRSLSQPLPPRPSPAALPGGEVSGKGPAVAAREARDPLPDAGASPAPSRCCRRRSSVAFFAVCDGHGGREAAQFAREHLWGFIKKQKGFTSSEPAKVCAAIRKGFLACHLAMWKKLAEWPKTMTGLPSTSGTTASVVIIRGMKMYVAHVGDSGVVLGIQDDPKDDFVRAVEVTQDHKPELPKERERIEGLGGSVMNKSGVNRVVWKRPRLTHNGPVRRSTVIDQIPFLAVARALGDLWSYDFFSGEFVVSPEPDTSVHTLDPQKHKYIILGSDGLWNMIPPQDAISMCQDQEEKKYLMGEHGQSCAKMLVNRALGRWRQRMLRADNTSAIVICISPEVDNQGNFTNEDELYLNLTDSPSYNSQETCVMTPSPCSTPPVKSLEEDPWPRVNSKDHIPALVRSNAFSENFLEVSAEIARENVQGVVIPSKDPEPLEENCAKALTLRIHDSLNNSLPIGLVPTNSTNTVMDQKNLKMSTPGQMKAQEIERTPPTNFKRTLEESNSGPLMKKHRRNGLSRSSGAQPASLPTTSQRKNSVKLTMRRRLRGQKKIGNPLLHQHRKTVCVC
Sequence of Calcium and integrin-binding protein 1 (Homo sapiens) (Q99828 whole entry, looked up): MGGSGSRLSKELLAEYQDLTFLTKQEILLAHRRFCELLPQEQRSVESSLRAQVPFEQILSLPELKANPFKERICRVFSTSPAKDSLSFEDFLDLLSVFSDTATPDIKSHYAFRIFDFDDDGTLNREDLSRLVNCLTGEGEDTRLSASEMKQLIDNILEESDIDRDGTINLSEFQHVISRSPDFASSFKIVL

CCCCCCCCCCCCCCCCCCOCC(O)CO (stereo not given)
inactive: Potency [1] | outcome [2] | outcome [3] | outcome [4] | outcome [5]

CN1CCOC(c2ccccc2)c2ccccc2C1 (stereo not given)
inactive: Potency [1] | outcome [2] | outcome [3] | outcome [4] | outcome [5]

O=C(O)c1ccccc1O
inactive: Potency [1] | outcome [2] | outcome [3] | outcome [4] | outcome [5]

C[C@@H](O)[C@H](N)C(=O)O
inactive: Potency [1] | outcome [2] | outcome [3] | outcome [4]

NCC(=O)CCC(=O)O
inactive: Potency [1] | outcome [2] | outcome [3] | outcome [4]

N[C@H]1C(O)O[C@H](CO)[C@@H](O)[C@@H]1O (stereo not given in full)
inactive: Potency [1] | outcome [2] | outcome [3] | outcome [4]

O=C1c2c(O)cccc2Cc2cccc(O)c21
inactive: Potency [1] | outcome [2] | outcome [3] | outcome [4]

NS(=O)(=O)c1cc2c(cc1Cl)NC(CSCc1ccccc1)=NS2(=O)=O
inactive: Potency [1] | outcome [2] | outcome [3] | outcome [4]

CC12CCC(CC1)C(C)(C)O2
inactive: Potency [1] | outcome [2] | outcome [3] | outcome [4]

CN(C)CCN(Cc1ccccc1)c1ccccn1
inactive: Potency [1] | outcome [2] | outcome [3] | outcome [4]

NC(=O)N/N=C/c1ccc([N+](=O)[O-])o1
inactive: Potency [1] | outcome [2] | outcome [3] | outcome [4] | outcome [5]

CCC(=O)Nc1ccc(O)cc1
inactive: Potency [1] | outcome [2] | outcome [3] | outcome [4] | outcome [5]

Oc1cccc(O)c1
inactive: Potency [1] | outcome [2] | outcome [3] | outcome [4]

CS(=O)(=O)c1ccc([C@@H](O)[C@@H](CF)NC(=O)C(Cl)Cl)cc1
inactive: Potency [1] | outcome [2] | outcome [3] | outcome [4] | outcome [5]

CN1[C@@H]2CC(OC(=O)[C@H](CO)c3ccccc3)C[C@H]1[C@@H]1O[C@@H]12 (stereo not given in full)
inactive: Potency [1] | outcome [2] | outcome [3] | outcome [4]

CCCCOc1cc(C(=O)OCCN(CC)CC)ccc1N
inactive: Potency [1] | outcome [2] | outcome [3] | outcome [4]

CC(=O)NC(Cc1ccccc1)C(=O)O (stereo not given)
inactive: Potency [1] | outcome [2] | outcome [3] | outcome [4] | Potency [6] | outcome [5]

CC(O)CN(CCN(CC(C)O)CC(C)O)CC(C)O (stereo not given)
inactive: Potency [1] | outcome [2] | outcome [3] | outcome [4]

O=C(O)CC(O)C(=O)O (stereo not given)
inactive: Potency [1] | outcome [2] | outcome [3] | outcome [4]

Nc1nc2c(ncn2CCC(CO)CO)c(=O)[nH]1
inactive: Potency [1] | outcome [2] | outcome [3] | outcome [4]

c1ccc2c(CC3=NCCN3)cccc2c1
inactive: Potency [1] | outcome [2] | outcome [3] | outcome [4]

COc1ccc2cc1Oc1cc3c(cc1OC)CC[N+](C)(C)[C@H]3Cc1ccc(cc1)Oc1c(OC)c(OC)cc3c1[C@@H](C2)[N+](C)(C)CC3
inactive: Potency [1] | outcome [2] | outcome [3] | outcome [4]

O=C1O[C@H](CO)[C@@H](O)[C@H](O)[C@H]1O
inactive: Potency [1] | outcome [2] | outcome [3] | outcome [4]

CCCCCCCCCCCCOS(=O)(=O)O
inactive: Potency [1] | outcome [2] | outcome [3] | outcome [4]

O=C(O)c1ccccn1
inactive: Potency [1] | outcome [2] | outcome [3] | outcome [4]

NCCNCCNCCN
inactive: Potency [1] | outcome [2] | outcome [3] | outcome [4]

O=C(O)CN1C(=O)c2cccc3cccc(c23)C1=O
inactive: Potency [1] | outcome [2] | outcome [3] | outcome [4]

CCC(=O)c1ccc(O)cc1
inactive: Potency [1] | outcome [2] | outcome [3] | outcome [4]

Cc1cc2c(cc1S(N)(=O)=O)S(=O)(=O)CCC2
inactive: Potency [1] | outcome [2] | outcome [3] | outcome [4] | outcome [5]

COc1cc(C)c(Cc2cnc(N)nc2N)cc1OC
inactive: Potency [1] | outcome [2] | outcome [3] | outcome [4] | outcome [5] | Potency [7] | max response [8] 8.8%

Nc1ccc(S(=O)(=O)NC(=O)c2ccccc2)cc1
inactive: Potency [1] | outcome [2] | outcome [3] | outcome [4] | outcome [5]

O=c1cc(CO)occ1O
inactive: Potency [1] | outcome [2] | outcome [3] | outcome [4] | outcome [5] | Potency [7] | Potency [9] | max response [8] 8.05%

CCOC(=O)[C@H](CCc1ccccc1)N[C@@H](C)C(=O)N1C(=O)N(C)C[C@H]1C(=O)O
inactive: Potency [1] | outcome [2] | outcome [3] | outcome [4] | outcome [5]

N[C@@H](CSSC[C@H](N)C(=O)O)C(=O)O
inactive: activity change, negative = inhibition [1] 0.957% [at 0.727 µM] | activity change, negative = inhibition [2] -0.373% [at 0.505 µM] | activity change, negative = inhibition [3] 14.5% [at 0.575 µM] | activity change [4] -4.86% [at 0.0343 µM] | activity change, negative = inhibition [5] 1.18% [at 1.07 µM]

CCOc1nc2cccc(C(=O)O)c2n1Cc1ccc(-c2ccccc2-c2nn[nH]n2)cc1
inactive: Potency [1] | outcome [2] | outcome [3] | outcome [4] | outcome [5]

N[C@@H](CSCCCO)C(=O)O
inactive: Potency [1] | outcome [2] | outcome [3] | outcome [4] | outcome [5]

CCCCN(CCCC)CCCOC(=O)c1ccc(N)cc1
inactive: Potency [1] | outcome [2] | outcome [3] | outcome [4] | outcome [5]
